Screens deposited in PubChem by Johns Hopkins Ion Channel Center.
KCNQ2 enhance: potentiators of rat KCNQ2 potassium channel; Potassium voltage-gated channel subfamily KQT member 2 (Rattus norvegicus), O88943; CHO-K1 KCNQ2, FluxOR thallium flux fluorescence; hits give high values; B-score at 10 µM; hit rate 0.54% among 310,000;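 active means fluorescence ratio B-score at least 3 SD of library B-scores, with initial fluorescence B-score within 3 of them, cut at about 5.3 in these data; same plate scores as AID 2156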;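 further: B-score of peak minus minimum over baseline fluorescence ratio after K+ and Tl+ stimulus; positive B-score means potentiation of KCNQ2 with more thallium influx and brighter signal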
Target sequence (O88943 whole entry, looked up): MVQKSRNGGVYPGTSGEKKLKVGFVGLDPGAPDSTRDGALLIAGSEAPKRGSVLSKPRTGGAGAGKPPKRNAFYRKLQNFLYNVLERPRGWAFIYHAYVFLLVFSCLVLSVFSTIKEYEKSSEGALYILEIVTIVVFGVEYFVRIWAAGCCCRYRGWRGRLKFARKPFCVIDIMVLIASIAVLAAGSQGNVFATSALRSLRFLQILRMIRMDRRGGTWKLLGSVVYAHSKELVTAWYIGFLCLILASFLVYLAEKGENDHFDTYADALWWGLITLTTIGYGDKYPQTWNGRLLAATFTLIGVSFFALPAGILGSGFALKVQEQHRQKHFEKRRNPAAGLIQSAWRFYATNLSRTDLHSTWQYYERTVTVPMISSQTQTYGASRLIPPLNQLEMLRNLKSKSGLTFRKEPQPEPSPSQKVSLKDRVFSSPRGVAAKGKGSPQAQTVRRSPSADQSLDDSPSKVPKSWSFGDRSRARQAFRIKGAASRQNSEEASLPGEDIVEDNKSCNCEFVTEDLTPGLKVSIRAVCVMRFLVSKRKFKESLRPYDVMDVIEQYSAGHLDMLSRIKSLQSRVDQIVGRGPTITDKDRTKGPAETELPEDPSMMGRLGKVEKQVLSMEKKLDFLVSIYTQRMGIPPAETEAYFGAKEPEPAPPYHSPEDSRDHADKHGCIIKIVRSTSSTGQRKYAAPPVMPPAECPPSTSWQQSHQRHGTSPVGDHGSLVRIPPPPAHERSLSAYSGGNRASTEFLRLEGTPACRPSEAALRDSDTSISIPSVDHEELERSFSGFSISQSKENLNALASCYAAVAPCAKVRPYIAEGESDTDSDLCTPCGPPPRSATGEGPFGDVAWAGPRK
KCNQ2 block: rat KCNQ2 potassium channel inhibitors, primary screen, cell-based, CHO-K1, FluxOR thallium flux, B-score; Potassium voltage-gated channel subfamily KQT member 2 (Rattus norvegicus), O88943; 20 min; hits give low values; B-score at 10 µM; hit rate 1.1% among 310,000; AID 2156, 2009;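 active means fluorescence ratio B-score at most minus 3 library SDs, with starting brightness B-score within 2 library SDs, cut at about -5.5 in these data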
KCNQ2 inh conf: rat KCNQ2 potassium channel inhibitors, confirmation, cell-based, thallium flux | activity change, negative = inhibition, % at 10 µM | shares compounds with KCNQ2 block | hit rate 57% among 1,000 | KCNQ2-expressing cells, inhibition; hits give low values
KCNQ1 spec: human KCNQ1 channel inhibition, counter-screen for KCNQ2 inhibitor project, cell-based, FluxOR thallium flux; shares compounds with KCNQ2 block; KCNQ1-expressing cells, FluxOR thallium flux fluorescence; hits give low values; activity change, negative = inhibition, % at 10 µM; hit rate 15% among 1,000; AID 493026, 2011;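 active means activity change at least 3 SD of negative controls below their mean in both duplicate wells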;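 further: CHO cells stably transfected with KCNQ1 and depolarized by potassium stimulus; peak minus minimum fluorescence over baseline after thallium addition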
CHO Tl ctr: thallium flux change in parental CHO cells, counter-screen for KCNQ2 inhibitor project; activity change, % at 10 µM; hit rate 14% among 1,000; hits give low values; shares compounds with KCNQ2 block
KCNQ2 inh confirm: rat KCNQ2 channel inhibitors, confirmation, cell-based, automated patch clamp, single concentration | calls only at 10 µM | KCNQ2-expressing cells, automated patch clamp current | shares compounds with KCNQ2 block | hit rate 49% among 550
Hits are given with their value; i = inactive; nt = no result shown; + = active, no number. The list is not random: actives were taken first. Their share in the collection is about 1.6%. Unless noted, how the calls were made is not given here.

SMILES | KCNQ2 enhance | KCNQ2 block | KCNQ2 inh conf | KCNQ1 spec | CHO Tl ctr | others
COc1ccccc1OCC(=O)Nc1sc2c(c1C(=O)NCC1CCCO1)CCC2 (configuration not stated) | nt | i | nt | nt | nt
CCOc1cc(CNCCO)cc(Br)c1OCc1ccc(Cl)cc1 | i | -8.1 | i | i | i
Cc1cc(C)c(OCC(=O)N2CC=C(c3ccccc3)CC2)c(C)c1 | i | -6.9 | -29% | i | i | KCNQ2 inh confirm=i
CC(=O)Nc1ccc(S(=O)(=O)NC2CC(=O)N(c3ccc4c(c3)OCCO4)C2)cc1 (configuration not stated) | i | i | nt | nt | nt
OC(CNCC1CCCO1)COc1ccc(OCC(O)CNCC2CCCO2)cc1 (configuration not stated) | i | i | nt | nt | nt
CCCCc1ccc(NC(=O)CSCc2cc(=O)[nH][nH]2)cc1 | i | i | nt | nt | nt
CC1CCCN(C(=O)N2c3ccccc3Sc3ccccc32)C1 (configuration not stated) | i | -6.9 | -15% | i | i | KCNQ2 inh confirm=i
Brc1cccc(-c2cnco2)c1 | i | i | nt | nt | nt
Cc1cc(C)c(C(=O)COC(=O)C2CCN(c3ccc(C(F)(F)F)cn3)CC2)cc1C | i | -10 | i | i | i
O=C(CN1C(=O)NC2(CCCCCCC2)C1=O)NC1CCCc2ccccc21 (configuration not stated) | i | -7.5 | -19% | i | i | KCNQ2 inh confirm=+
OC(CNCc1ccc(Cl)cc1)(c1ccccc1)c1ccc(F)cc1 (configuration not stated) | i | -7.2 | -33.0% | -34.0% | -31.5% | KCNQ2 inh confirm=i
Cn1nnc2c[n+](CC(=O)c3ccc4ccccc4c3)cc(Br)c21 | nt | i | nt | nt | nt
CCc1ccc(-c2nc(CN3CCCC(C(=O)O)C3)c(C)o2)cc1 (configuration not stated) | nt | i | nt | nt | nt
COc1ccccc1NC(=O)c1cc(-c2cc(OC)c(OC)c(OC)c2)nc2ccccc12 | i | -8.9 | i | i | i
O=C(Nc1cccc(C(F)(F)F)c1)c1ccc2nc(-c3ccco3)c(-c3ccco3)nc2c1 | i | -8.5 | -30% | i | i | KCNQ2 inh confirm=+
Cc1cccc(C)c1NC1=NCCCCC1 | nt | i | nt | nt | nt
CN(C)S(=O)(=O)Nc1cc(F)cc(F)c1 | nt | i | nt | nt | nt
Cc1ccccc1NC(=O)c1sc(Cl)nc1-c1ccccc1 | i | -8.7 | i | i | i
O=C(/C=C/Nc1ccc(Nc2ccccc2)cc1)c1cccs1 | i | -7.3 | i | i | i
CCNc1nc(OC)nc(N(OC)S(=O)(=O)c2ccc(C)cc2)n1 | i | i | nt | nt | nt
CN(CC1COc2ccccc2O1)C(=S)Nc1ccccc1 (configuration not stated) | nt | i | nt | nt | nt
COc1cc2c(cc1OC)CN(C(=O)/C=C/c1ccccc1[N+](=O)[O-])CC2 | nt | i | nt | nt | nt
Cc1cc(NC2CCCCC2)nc(NCc2ccccc2)n1 | i | -8.3 | i | i | i
CC1CCCCN1C(=O)/C(=C\c1ccccc1)c1ccccc1 (configuration not stated) | nt | i | nt | nt | nt
COc1cccc(/C=N/n2c(-c3cc(C)[nH]n3)n[nH]c2=S)c1OC | nt | i | nt | nt | nt
SMILES | KCNQ2 enhance | KCNQ2 block | KCNQ2 inh conf | KCNQ1 spec | CHO Tl ctr | others
CSc1cccc(NC(=O)CCNS(=O)(=O)c2ccc3[nH]c(=O)oc3c2)c1 | nt | i | nt | nt | nt
Cc1ccc2c(c1)cc(CN(CCc1ccccc1)C(=O)N1CCOCC1)c1nnnn12 | nt | i | nt | nt | nt
COc1ccc(-c2oc3ccccc3c(=O)c2OCC(=O)O)cc1 | i | i | nt | nt | nt
COc1ccc(/C=N/NC(=O)c2cc3c(ccc4ccccc43)o2)cc1OC | i | i | nt | nt | nt
Cc1ccc2c(C)c(C(=O)N3CCN(Cc4ccc5c(c4)OCO5)CC3)oc2c1C | i | -6.9 | i | i | i
CCC(=O)c1ccc(OCC(=O)OCC(=O)Nc2sccc2C(N)=O)cc1 | nt | i | nt | nt | nt
CCn1c(C(=O)N2CCc3ccccc3C2)cc2oc3ccccc3c21 | i | -6.8 | -44% | -52% | -44%
CCOC(=O)C(C)Sc1nc(-c2ccco2)cc(C(F)(F)F)c1C#N (configuration not stated) | i | -8.8 | -37% | -39% | -37% | KCNQ2 inh confirm=i
CCOc1cccc(CNCCO)c1OCc1ccc(Cl)cc1 | i | i | nt | nt | nt
COc1cc2c(C(=O)N3CCN(c4ccccc4)CC3)c(C)oc2cc1Br | i | -7.4 | -37% | i | i | KCNQ2 inh confirm=+
N#C/C(=C\c1ccc(OCC(N)=O)cc1)c1ccccc1 | i | i | nt | nt | nt
O=C1Nc2ncccc2OC1CCO (configuration not stated) | nt | i | nt | nt | nt
